# Measured values: the supplement of paper PMC8371130
# Structures can show the parent of a compound that is named as a salt.
# System: HL-1
# Assay: relative cell viability (CellTiter-Glo) vs DMSO control (% of DMSO control); higher = more viable cells
# Conditions: oxygen condition: normoxia 72 h; 1000 nM
# Summary of the method: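 One day after HL-1 mouse atrial cardiomyocytes were plated (1000 cells per well, 384-well plates) with compounds at 40, 200, 1000 or 5000 nM in 0.01% DMSO, they were transferred to a hypoxic workstation at 1% O2. After 48 h there, the cells were reoxygenated for 24 h in a normal incubator, and comparison cells stayed in normoxia throughout the same time. Cell viability was quantified with CellTiter-Glo luminescence and normalised to vehicle-treated control cells.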
row,Structure (SMILES),relative cell viability
1,Cc1onc(-c2ccccc2)c1C(=O)N[C@@H]1C(=O)N2[C@@H]1SC(C)(C)[C@@H]2C(=O)O [Oxacillin sodium monohydrate],110
2,O=C(CCCCCCC(=O)Nc1ccccc1)NO [Vorinostat],90.1
3,CC1CCc2c(N3CCC(O)CC3)c(F)cc3c(=O)c(C(=O)O)cn1c23 (centres undefined) [Nadifloxacin],100
4,CCN(CCCc1ccccc1)CCCc1ccccc1 [Alverine Citrate],106
5,CC(=O)O[C@H]1C[C@@H]2CC[C@@H]3[C@H](CC[C@@]4(C)[C@H]3C[C@H]([N+]3(C)CCCCC3)[C@@H]4OC(C)=O)[C@@]2(C)C[C@@H]1N1CCCCC1 [Vecuronium Bromide],122
6,CNCCC(Oc1ccc(C(F)(F)F)cc1)c1ccccc1 (centres undefined) [Fluoxetine  HCl],106
7,CCCNC(C)C(=O)Nc1ccccc1C (centres undefined) [Prilocaine],92.3
8,Cc1c(N(C)C)c(=O)n(-c2ccccc2)n1C [Amidopyrine],110
9,CCCCN1CCCCC1C(=O)Nc1c(C)cccc1C (centres undefined) [Bupivacaine hydrochloride],106
10,O=C1c2c(O)ccc(O)c2C(=O)c2c(NCCNCCO)ccc(NCCNCCO)c21 [Mitoxantrone Hydrochloride],3.59
11,CO[C@H]1C[C@@H]2CC[C@@H](C)[C@@](O)(O2)C(=O)C(=O)N2CCCC[C@H]2C(=O)O[C@H]([C@H](C)C[C@@H]2CC[C@@H](OC(=O)C(C)(CO)CO)[C@H](OC)C2)CC(=O)[C@H](C)/C=C(\C)[C@@H](O)[C@@H](OC)C(=O)[C@H](C)C[C@H](C)/C=C/C=C/C=C/1C [Temsirolimus],81.1
12,C[C@@H]1C[C@H]2[C@@H]3C[C@H](F)C4=CC(=O)C=C[C@]4(C)[C@@]3(F)[C@@H](O)C[C@]2(C)[C@@]1(O)C(=O)CO [Flumethasone],94.4
13,C#C[C@]1(OC(C)=O)CC[C@H]2[C@@H]3CCC4=C[C@@H](OC(C)=O)CC[C@@H]4[C@H]3CC[C@@]21C [Ethynodiol diacetate],104
14,CS(=O)(=O)c1ccc(C2=C(c3ccccc3)C(=O)OC2)cc1 [Rofecoxib],107
15,NS(=O)(=O)c1cc2c(cc1Cl)N=C(CSCc1ccccc1)NS2(=O)=O [Benzthiazide],100
16,CC[C@H]1OC(=O)[C@H](C)[C@@H](O[C@H]2C[C@@](C)(OC)[C@@H](O)[C@H](C)O2)[C@H](C)[C@@H](O[C@@H]2O[C@H](C)C[C@H](N(C)C)[C@H]2O)[C@](C)(O)C[C@@H](C)/C(=N\OCOCCOC)[C@H](C)[C@@H](O)[C@]1(C)O [Roxithromycin],103
17,CC1=C(/C=C/C(C)=C/C=C/C(C)=C/C(=O)O)C(C)(C)CCC1 [Tretinoin],101
18,CCOC(=O)OC(C)OC1=C(C(=O)Nc2ccccn2)N(C)S(=O)(=O)c2ccccc21 (centres undefined) [Ampiroxicam],102
19,CC(O)(P(=O)(O)O)P(=O)(O)O [Etidronate],95.9
20,COC(=O)[C@H](c1ccccc1Cl)N1CCc2sccc2C1 [Clopidogrel],105

row,Structure (SMILES),relative cell viability
1,C[C@H](CCC(=O)O)[C@H]1CC[C@H]2[C@@H]3[C@@H](O)C[C@@H]4C[C@H](O)CC[C@]4(C)[C@H]3CC[C@]12C [Ursodiol],119
2,C[C@@H](O[C@H]1OCCN(Cc2nn(P(=O)(O)O)c(=O)[nH]2)[C@H]1c1ccc(F)cc1)c1cc(C(F)(F)F)cc(C(F)(F)F)c1 [Fosaprepitant dimeglumine],130
3,CC(=O)Oc1ccc(C(c2ccc(OC(C)=O)cc2)c2ccccn2)cc1 [Bisacodyl],101
4,Cc1cc(N)c2ccccc2[n+]1CCCCCCCCCC[n+]1c(C)cc(N)c2ccccc21 [Dequalinium chloride],97.3
5,CC1CNc2c(cccc2S(=O)(=O)N[C@@H](CCCNC(=N)N)C(=O)N2CC[C@@H](C)C[C@@H]2C(=O)O)C1 (some centres undefined) [Argatroban],97.6
6,CCCCNc1cc(C(=O)O)cc(S(N)(=O)=O)c1Oc1ccccc1 [Bumetanide],112
7,CCCCC(=O)O[C@H]1CC[C@H]2[C@@H]3CCc4cc(O)ccc4[C@H]3CC[C@]12C [Estradiol valerate],102
8,C[C@@](Cc1ccc(O)c(O)c1)(NN)C(=O)O [Carbidopa],102
9,O=c1[nH]cc(F)c(=O)[nH]1 [Adrucil],42.9
10,COc1ccccc1N1CCN(CC(O)COc2cccc3ccccc23)CC1 (centres undefined) [Naftopidil],102
11,OC(CCN1CCCC1)(c1ccccc1)C1CCCCC1 (centres undefined) [Procyclidine HCl],82.5
12,COc1ccc2cc1Oc1ccc(cc1)C[C@H]1c3c(cc4c(c3Oc3cc5c(cc3OC)CCN(C)[C@@H]5C2)OCO4)CCN1C [Cepharanthine],87.5
13,C=C1CC[C@H](O)C/C1=C/C=C1\CCC[C@]2(C)[C@@H]([C@H](C)/C=C/[C@H](C)C(C)C)CC[C@@H]12 [Vitamin D2],109
14,COc1cccc2c1C(=O)c1c(O)c3c(c(O)c1C2=O)C[C@@](O)(C(=O)CO)C[C@@H]3O[C@H]1C[C@H](N)[C@H](O)[C@H](C)O1 [Doxorubicin],52.4
15,CCOC(=O)c1c(C)n(C)c2ccc(O)cc12 [Mecarbinate],106
16,O=C(c1ccc(OCCN2CCCCC2)cc1)c1c(-c2ccc(O)cc2)sc2cc(O)ccc12 [Evista],109
17,CC(=O)O[C@H]1CC[C@@]2(C)C(=CC[C@@H]3[C@@H]2CC[C@]2(C)C(c4cccnc4)=CC[C@@H]32)C1 [Abiraterone Acetate],102
18,CN(Cc1cc(Br)cc(Br)c1N)C1CCCCC1 [Bromhexine HCl],98.4
19,C#CCN[C@@H]1CCc2ccccc21 [Rasagiline mesylate],99.4
